From PubChem BioAssay (Tox21)
Inconclusive results are not listed. Active and inactive are the calls of the source. Unless noted, the call rests on the fitted dose curve; in most records, active means well fitted curve in the direction sought with a large enough effect in the repeat runs; inconclusive means weak or mixed curves; inactive means no such curve, though single readings can be large; an effect the other way counts as inactive or inconclusive.

What was measured:
[1] = target: Acetylcholinesterase (Homo sapiens) (UniProt P22303); assay: Acetylcholinesterase (AChE) small molecule antagonists: fluorescence cell-based qHTS assay (AID 1347398; calls by dose curve; further: nearly all actives have a fitted effect of over 50% in size; further: potency means the concentration at half of the fitted maximal effect); settings: Potency: AChE activity
Method in brief: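 Cellular AChE inhibition: SH-SY5Y cells treated with test chemical for 30 min at 37 C, then acetylthiocholine hydrolysis followed over 40 min at room temperature via thiocholine-reactive Thiolite Green fluorescence (490/520 nm).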

[2] = target: Acetylcholinesterase (Homo sapiens) (UniProt P22303); assay: Acetylcholinesterase (AChE) small molecule antagonists: enzyme-based qHTS assay with human liver microsomes (AID 1347399; calls by dose curve; further: nearly all actives have a fitted effect of over 60% in size); settings: Potency: qHTS inhibition
Method in brief: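 Recombinant human AChE (50 mU/mL in the enzyme mix) and human liver microsomes (0.25 mg/mL final) were preincubated with compound and NADPH (0.25 mg/mL final) for 30 min at 37 C. Acetylthiocholine/DTNB was then added; thiocholine was read colorimetrically after 10 min at room temperature.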

[3] = target: Cytochrome P450 2D6 (Homo sapiens) (UniProt P10635); assay: Cytochrome P450 Family 2 Subfamily D Member 6 (CYP2D6) small molecule antagonists: luciferase reporter qHTS assay (AID 1671196); further: potency means the concentration at half of the fitted maximal effect; nearly all actives have a fitted effect of over 50% in size
Method in brief: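 Luminogenic proluciferin substrate, CYP2D6 enzyme; 10 min RT preincubation with compound, NADPH regeneration system added, 1 h RT. Stop/detection reagent, 20 min RT, luminescence read (RLU). Signal proportional to CYP activity.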

[4] = target: Voltage-gated inwardly rectifying potassium channel KCNH2 (Homo sapiens) (UniProt Q12809); assay: Human Ether-a-go-go-Related Gene (hERG) channel small molecule antagonists: fluorescence cell-based qHTS assay (AID 1671200); further: nearly all actives have a fitted effect of over 50% in size; further: potency means the concentration at half of the fitted maximal effect
Method in brief: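 Quantitative HTS in hERG-U2OS cells: thallium entry through the channel reports activity, read as continuous 480/540 nm fluorescence over 2 min after stimulus addition.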

[5] = target: Cytochrome P450 3A4 (Homo sapiens) (UniProt P08684); assay: Cytochrome P450 Family 3 Subfamily A Member 4 (CYP3A4) small molecule antagonists: luciferase reporter qHTS assay (AID 1671201); further: nearly all actives have a fitted effect of over 50% in size; further: potency means the concentration at half of the fitted maximal effect
Method in brief: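 Inhibition of CYP3A4 is measured as loss of light: the enzyme converts a proluciferin substrate to luciferin, detected luminescently. Reaction ran 1 h at room temperature with NADPH regeneration after a 10 min compound preincubation.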

[6] = target: Cytochrome P450 1A2 (Homo sapiens) (UniProt P05177); assay: Cytochrome P450 Family 1 Subfamily A Member 2 (CYP1A2) small molecule antagonists: luciferase reporter qHTS assay (AID 1671199); further: nearly all actives have a fitted effect of over 50% in size; further: potency means the concentration at half of the fitted maximal effect
Method in brief: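 Luminescence readout (relative luminescence units) after luciferin detection reagent, 20 min RT. Preceded by 1 h room-temperature CYP1A2 reaction with NADPH regeneration solution following 10 min compound preincubation with enzyme and proluciferin substrate. Furafylline positive control.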

[7] = target: Cytochrome P450 2C19 (Homo sapiens) (UniProt P33261); assay: Cytochrome P450 Family 2 Subfamily C Member 19 (CYP2C19) small molecule antagonists: luciferase reporter qHTS assay (AID 1671197); further: nearly all actives have a fitted effect of over 65% in size; further: potency means the concentration at half of the fitted maximal effect
Method in brief: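 Light output is proportional to CYP2C19 activity: proluciferin substrate is converted to luciferin, then detected by a luciferin detection reagent that also stops the 1 h, 37C NADPH-driven reaction. Ketoconazole serves as positive control.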

[8] = target: Cytochrome P450 2C9 (Homo sapiens) (UniProt P11712); assay: Cytochrome P450 Family 2 Subfamily C Member 9 (CYP2C9) small molecule antagonists: luciferase reporter qHTS assay (AID 1671198); further: nearly all actives have a fitted effect of over 50% in size; further: potency means the concentration at half of the fitted maximal effect
Method in brief: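 CYP2C9 activity was measured with a P450-Glo proluciferin substrate. Enzyme–substrate mix was held with compound for 10 min at room temperature, then NADPH regeneration solution was added for 1 h at 37C. Luciferin product was read as luminescence.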

Measured: Potency

Chain of Acetylcholinesterase (Homo sapiens) (P22303 whole entry, looked up): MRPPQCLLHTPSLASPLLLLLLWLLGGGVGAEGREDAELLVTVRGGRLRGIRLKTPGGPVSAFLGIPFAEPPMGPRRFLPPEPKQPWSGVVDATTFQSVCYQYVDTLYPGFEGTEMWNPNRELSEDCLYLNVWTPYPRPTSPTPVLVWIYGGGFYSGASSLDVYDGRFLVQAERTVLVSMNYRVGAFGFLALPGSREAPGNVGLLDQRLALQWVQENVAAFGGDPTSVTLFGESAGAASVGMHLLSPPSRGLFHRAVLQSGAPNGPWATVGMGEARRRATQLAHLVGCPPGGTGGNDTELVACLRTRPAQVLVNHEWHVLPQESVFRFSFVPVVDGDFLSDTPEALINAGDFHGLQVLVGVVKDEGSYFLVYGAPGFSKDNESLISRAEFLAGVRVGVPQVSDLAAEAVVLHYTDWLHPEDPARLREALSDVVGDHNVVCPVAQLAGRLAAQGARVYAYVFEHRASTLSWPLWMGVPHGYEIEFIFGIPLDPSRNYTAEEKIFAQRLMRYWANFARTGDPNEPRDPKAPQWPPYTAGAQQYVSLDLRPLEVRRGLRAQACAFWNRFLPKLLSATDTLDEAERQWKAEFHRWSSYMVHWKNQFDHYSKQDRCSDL
Chain of Cytochrome P450 3A4 (Homo sapiens) (P08684 whole entry, looked up): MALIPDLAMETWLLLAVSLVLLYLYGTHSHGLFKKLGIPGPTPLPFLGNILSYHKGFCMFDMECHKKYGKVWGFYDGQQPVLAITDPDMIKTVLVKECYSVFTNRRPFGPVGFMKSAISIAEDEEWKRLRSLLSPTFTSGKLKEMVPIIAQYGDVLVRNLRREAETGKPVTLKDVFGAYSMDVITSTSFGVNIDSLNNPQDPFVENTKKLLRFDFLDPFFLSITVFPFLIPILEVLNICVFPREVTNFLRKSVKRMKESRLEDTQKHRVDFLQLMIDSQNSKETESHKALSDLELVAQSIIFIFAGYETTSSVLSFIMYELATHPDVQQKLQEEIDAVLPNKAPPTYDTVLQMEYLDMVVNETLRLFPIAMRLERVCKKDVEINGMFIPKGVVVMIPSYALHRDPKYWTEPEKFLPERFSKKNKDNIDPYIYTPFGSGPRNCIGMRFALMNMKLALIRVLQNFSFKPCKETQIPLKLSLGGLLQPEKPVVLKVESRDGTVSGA
Chain of Cytochrome P450 1A2 (Homo sapiens) (P05177 whole entry, looked up): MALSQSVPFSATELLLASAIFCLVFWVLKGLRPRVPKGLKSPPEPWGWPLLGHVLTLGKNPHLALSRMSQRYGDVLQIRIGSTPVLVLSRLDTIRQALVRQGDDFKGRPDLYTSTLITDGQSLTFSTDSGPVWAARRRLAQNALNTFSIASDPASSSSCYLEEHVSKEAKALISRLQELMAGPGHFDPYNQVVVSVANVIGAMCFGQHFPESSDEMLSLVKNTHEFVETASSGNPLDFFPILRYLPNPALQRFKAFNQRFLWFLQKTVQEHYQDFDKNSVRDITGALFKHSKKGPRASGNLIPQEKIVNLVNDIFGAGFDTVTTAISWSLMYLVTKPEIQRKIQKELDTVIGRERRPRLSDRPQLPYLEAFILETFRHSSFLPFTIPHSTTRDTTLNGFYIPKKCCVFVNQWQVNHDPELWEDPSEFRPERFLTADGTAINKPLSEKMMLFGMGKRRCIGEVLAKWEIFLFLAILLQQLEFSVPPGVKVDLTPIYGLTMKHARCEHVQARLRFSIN
Chain of Cytochrome P450 2C19 (Homo sapiens) (P33261 whole entry, looked up): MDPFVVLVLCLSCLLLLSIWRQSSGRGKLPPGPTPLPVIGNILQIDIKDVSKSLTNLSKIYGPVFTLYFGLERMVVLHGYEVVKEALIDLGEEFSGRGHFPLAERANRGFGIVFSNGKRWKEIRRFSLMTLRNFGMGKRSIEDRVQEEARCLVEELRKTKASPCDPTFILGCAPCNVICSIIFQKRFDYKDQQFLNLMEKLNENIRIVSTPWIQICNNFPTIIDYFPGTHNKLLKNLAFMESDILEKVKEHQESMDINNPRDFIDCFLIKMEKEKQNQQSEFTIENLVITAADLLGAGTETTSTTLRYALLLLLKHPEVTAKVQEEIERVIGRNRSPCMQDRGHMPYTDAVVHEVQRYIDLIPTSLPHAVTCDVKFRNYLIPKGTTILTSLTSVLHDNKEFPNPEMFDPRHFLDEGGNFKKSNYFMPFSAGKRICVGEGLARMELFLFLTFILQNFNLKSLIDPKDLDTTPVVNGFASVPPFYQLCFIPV
Chain of Cytochrome P450 2C9 (Homo sapiens) (P11712 whole entry, looked up): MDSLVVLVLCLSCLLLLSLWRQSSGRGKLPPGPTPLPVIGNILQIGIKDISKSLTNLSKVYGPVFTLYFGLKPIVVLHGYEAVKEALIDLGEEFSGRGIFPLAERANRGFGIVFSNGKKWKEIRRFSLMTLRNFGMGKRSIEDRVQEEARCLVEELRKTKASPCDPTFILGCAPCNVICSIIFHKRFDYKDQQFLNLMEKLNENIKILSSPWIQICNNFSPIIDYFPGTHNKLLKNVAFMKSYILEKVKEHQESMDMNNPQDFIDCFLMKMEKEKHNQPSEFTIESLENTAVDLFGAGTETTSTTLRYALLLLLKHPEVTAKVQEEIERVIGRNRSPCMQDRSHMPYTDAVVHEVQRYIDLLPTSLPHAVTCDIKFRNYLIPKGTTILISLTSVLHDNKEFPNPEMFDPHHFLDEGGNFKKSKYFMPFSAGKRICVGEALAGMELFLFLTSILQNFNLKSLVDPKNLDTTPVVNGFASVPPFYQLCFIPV
Chain of Cytochrome P450 2D6 (Homo sapiens) (P10635 whole entry, looked up): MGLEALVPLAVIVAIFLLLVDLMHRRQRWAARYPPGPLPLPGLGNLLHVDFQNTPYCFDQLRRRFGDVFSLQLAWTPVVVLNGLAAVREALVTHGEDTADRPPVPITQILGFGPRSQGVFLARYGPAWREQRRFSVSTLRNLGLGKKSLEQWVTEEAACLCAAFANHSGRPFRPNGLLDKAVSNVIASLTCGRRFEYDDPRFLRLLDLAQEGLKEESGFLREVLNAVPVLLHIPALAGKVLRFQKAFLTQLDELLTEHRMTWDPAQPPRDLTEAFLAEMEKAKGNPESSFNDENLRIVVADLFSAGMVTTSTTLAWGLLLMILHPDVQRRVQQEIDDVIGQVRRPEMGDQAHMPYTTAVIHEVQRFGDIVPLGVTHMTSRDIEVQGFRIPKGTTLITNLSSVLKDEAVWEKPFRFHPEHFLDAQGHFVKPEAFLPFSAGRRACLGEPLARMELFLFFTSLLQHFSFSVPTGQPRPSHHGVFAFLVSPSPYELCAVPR
Chain of Voltage-gated inwardly rectifying potassium channel KCNH2 (Homo sapiens) (Q12809 whole entry, looked up): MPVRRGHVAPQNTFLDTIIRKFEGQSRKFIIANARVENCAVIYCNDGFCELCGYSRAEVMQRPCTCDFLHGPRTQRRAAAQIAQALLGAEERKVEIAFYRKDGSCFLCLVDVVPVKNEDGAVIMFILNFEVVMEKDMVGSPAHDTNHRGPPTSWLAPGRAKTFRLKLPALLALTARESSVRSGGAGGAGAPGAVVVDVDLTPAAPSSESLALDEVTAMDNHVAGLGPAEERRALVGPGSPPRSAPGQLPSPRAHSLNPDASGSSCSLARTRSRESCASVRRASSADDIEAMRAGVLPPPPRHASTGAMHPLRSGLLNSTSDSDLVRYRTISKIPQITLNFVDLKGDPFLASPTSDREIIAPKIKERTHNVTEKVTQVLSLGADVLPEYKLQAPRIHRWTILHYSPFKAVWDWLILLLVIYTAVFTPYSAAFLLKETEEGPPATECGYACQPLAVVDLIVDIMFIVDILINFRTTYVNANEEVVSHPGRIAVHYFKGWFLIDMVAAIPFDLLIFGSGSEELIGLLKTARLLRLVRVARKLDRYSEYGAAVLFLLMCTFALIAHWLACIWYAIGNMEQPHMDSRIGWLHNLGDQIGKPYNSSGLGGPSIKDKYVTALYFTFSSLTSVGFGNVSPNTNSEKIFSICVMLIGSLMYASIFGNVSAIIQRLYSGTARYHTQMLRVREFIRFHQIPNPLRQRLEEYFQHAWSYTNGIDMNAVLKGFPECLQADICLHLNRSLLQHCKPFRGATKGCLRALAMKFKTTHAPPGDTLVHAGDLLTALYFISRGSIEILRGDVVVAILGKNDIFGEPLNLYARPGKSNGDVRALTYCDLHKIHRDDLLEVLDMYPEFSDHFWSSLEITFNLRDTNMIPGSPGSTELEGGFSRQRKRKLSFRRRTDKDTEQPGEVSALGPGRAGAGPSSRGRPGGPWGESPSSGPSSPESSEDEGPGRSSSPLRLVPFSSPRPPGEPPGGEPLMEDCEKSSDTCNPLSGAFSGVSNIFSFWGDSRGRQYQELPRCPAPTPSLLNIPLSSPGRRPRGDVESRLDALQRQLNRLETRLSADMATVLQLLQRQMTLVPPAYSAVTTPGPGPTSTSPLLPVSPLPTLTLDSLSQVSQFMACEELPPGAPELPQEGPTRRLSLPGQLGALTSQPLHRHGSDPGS

[O]=[Cr][O][Cr]=[O]
active: [3] 2.58 µM
inactive: [1] | [2] | [4] | [5]

CCCCCCC[CH2][Sn]([Cl])([Cl])[CH2]CCCCCCC
active: [6] 35.6 µM
inactive: [1] | [2] | [4] | [5]

O=[N+]([O-])c1cc(C(F)(F)F)c(Cl)c([N+](=O)[O-])c1Nc1ncc(C(F)(F)F)cc1Cl
inactive: [1] | [2]
active: [7] 12.6 µM | [8] 0.564 µM | [6] 35.6 µM | [5] 20 µM

CC(=O)C(Cl)C(=O)N(C)C (stereo not drawn)
not listed: [3]
inactive: all other assays above

O=C(Cl)c1ccccc1F
inactive: [1] | [2] | [6] | [4] | [5]

CCCCCCCc1ccc(O)cc1
active: [7] 20 µM | [8] 35.6 µM | [6] 35.6 µM
inactive: [1] | [2] | [5]

Cc1cc(C2CC2)nc(Nc2ccccc2)n1
active: [7] 39.9 µM | [8] 63.3 µM | [6] 2.52 µM
not listed: [3]
inactive: all other assays above

CC(C)=CC1C(C(=O)OC(C#N)c2cccc(Oc3ccccc3)c2)C1(C)C (stereo not drawn)
inactive: [1] | [2] | [4] | [5]
active: [8] 10 µM

CCN(CC)CCN1C(=O)CN=C(c2ccccc2F)c2cc(Cl)ccc21
active: [4] 3.79 µM
inactive: [1] | [2] | [7] | [6]

c1csc(-c2ccc(-c3cccs3)s2)c1
active: [7] 17.8 µM | [8] 10 µM | [6] 1.12 µM
not listed: [3]
inactive: all other assays above

CC(C)=CCN1CC[C@@]2(C)c3cc(O)ccc3C[C@@H]1[C@@H]2C
inactive: [2] | [8] | [6] | [5]
active: [1] 44.1 µM | [7] 78.5 µM

CCNS(=O)(=O)C(F)(F)C(F)(F)C(F)(F)C(F)(F)C(F)(F)C(F)(F)C(F)(F)C(F)(F)F
inactive: [1] | [2] | [6] | [4] | [5]

CC(Cc1ccc(OCC(=O)O)cc1)NCC(O)c1csc(C(F)(F)F)n1 (stereo not drawn)
active: [6] 35.6 µM
not listed: [3]
inactive: all other assays above

OCC(Br)CBr (stereo not drawn)
not listed: [3] | [6]
inactive: all other assays above

Oc1cc(Cl)c(Cl)c(Cl)c1Cl
active: [6] 27.6 µM
not listed: [3] | [8]
inactive: all other assays above

Oc1ccc(Cl)c(Cl)c1
active: [6] 39.3 µM
inactive: [1] | [2] | [8] | [4]

CCCN
inactive: [1] | [2] | [8] | [4] | [5]

O=c1[nH]c2cc(Cl)ccc2n1C1CCNCC1
active: [3] 15.5 µM
inactive: [1] | [2] | [5]

CNC(=O)O/N=C(\C)C(C)S(C)(=O)=O (stereo not drawn)
active: [1] 447 µM
not listed: [3]
inactive: all other assays above

Nc1c(Cl)c(Cl)c(Cl)c(Cl)c1Cl
active: [6] 1.3 µM
not listed: [3] | [5]
inactive: all other assays above

CC(C)C(Nc1ccc(C(F)(F)F)cc1Cl)C(=O)OC(C#N)c1cccc(Oc2ccccc2)c1 (stereo not drawn)
active: [7] 9.01 µM
inactive: [1] | [2] | [4]

CCOP(=S)(NC(C)C)Oc1ccccc1C(=O)OC(C)C (stereo not drawn)
inactive: [1] | [2] | [4]
active: [7] 0.2 µM | [6] 8.94 µM | [5] 0.71 µM

CCOP(=O)(Sc1ccccc1)Sc1ccccc1
active: [1] 0.894 µM | [3] 56.4 µM | [7] 8.94 µM | [8] 28.3 µM | [6] 10 µM
inactive: [4] | [5]

CCCCC(CC)COC(=O)c1ccccc1C(=O)OCC(CC)CCCC (stereo not drawn)
inactive: [1] | [2] | [4]
active: [6] 33.6 µM

CCC1COC(Cn2cncn2)(c2ccc(Cl)cc2Cl)O1 (stereo not drawn)
inactive: [1] | [2] | [4]
active: [7] 0.317 µM | [8] 6.33 µM | [6] 28.3 µM | [5] 0.0894 µM
